Shiga toxin inh = Shiga toxin inhibition. Vero cells, Shiga toxin protein synthesis inhibition reporter. inhibition, % at 38.7 µM. hit rate 9.2% among 290,000. AID 2315; in the data active = inhibition mostly above about 28%, no sharp cut-off; inactive = mostly below about 43%; also: 0% is about no effect
HCMV antiviral = human cytomegalovirus inhibition; HFF cells, HCMV-luciferase reporter, 72 h; hits give low values; activity change, negative = inhibition, % at 57.5 µM; hit rate 4.5% among 410,000; AID 1259415; in the data active = activity change below about -60%; inconclusive = no clear call, values can overlap the other calls; inactive = above about -39%; also: % is scaled to controls: 0 for no effect and ±100 for the full control effect
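Luciferase read-out from HCMV-luciferase-infected HFFs (MOI 1 PFU/cell) 72 h post infection at 37C; compounds added after 16 h cell attachment; activity normalized between buffer-only basal and Salinomycin (10uM) inhibitor controls.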
CHX counter = counter-screen for Shiga toxin inhibitors: cycloheximide protein synthesis inhibition | hit rate 12% among 300,000 | max response, % | AID 2314 | cell reporter, cycloheximide protein synthesis inhibition counterscreen; in the data active = max response mostly above about 13%, no sharp cut-off; inactive = mostly below about 14%; also: read at 38.3 µM for the half of the compounds with a filed dose; 0% is about no effect
Pf growth 96h = P. falciparum growth inhibition at 96 hour, primary screen for plastid delayed-death inhibitors | P. falciparum luciferase reporter growth, 96 h | Potency, µM (doses to about 28.7 µM), for inactives: at the highest dose activity change, negative = inhibition, actives largely listed as inhibitors | hit rate 6.9% among 320,000 | AID 504834; also: potency is read from the fitted curve at half-maximal effect; % is scaled to controls: 0 for no effect and ±100 for the full control effect
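P. falciparum expressing integrated firefly luciferase grown in erythrocytes (2% hematocrit, 0.05% parasitemia final) with compounds for 96 hours at 37 C, 5% CO2. Growth inhibition read as loss of luminescence after adding luciferase detection reagent.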
Pf growth 48h = inhibits P. falciparum growth in the first generation, 48 h; P. falciparum luciferase growth in erythrocytes, 48 h; Potency, µM (titrated, usually from 28.7 µM), for inactives: at the top dose activity change, negative = inhibition, usual class: inhibitors; hit rate 5.9% among 310,000; also: potency is read from the fitted curve at half-maximal effect; % is scaled to controls: 0 for no effect and ±100 for the full control effect
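First compound was added to culture medium, then infected red cells at 0.1% parasitemia and 2% hematocrit (final). After incubation at 37 C under 5% CO2, luciferase detection reagent was dispensed and light output recorded.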
Starred values were filed as active, the others as inactive; i = inactive; ? = inconclusive; · = no result shown; ! = not active in a repeat; [ ] = dose if it differs, or a comment. The list is not random: actives were taken first. Their share in the collection is about 20%. Unless noted, calls follow the shape of the dose curve; as a rule, active = well fitted inhibition curve with a large enough effect; inconclusive = small, poorly fitted or top-dose-only effect, or another doubt; inactive = no such curve, though single readings can be large or run the other way.

SMILES | Shiga toxin inh | HCMV antiviral | CHX counter | Pf growth 96h | Pf growth 48h
Cc1[nH]c2ccc(C(=O)N3CCN(c4ccccc4Cl)CC3)cc2c1C | -3.5 | -26.9 | 2.4 | -0.9% | -9.4%
COC(=O)/C(=N\OCc1ccc(C#N)cc1)c1c(C)nn(C)c1C | -0.5 | -100.0* | 1.2 | -0.9% | -4.2%
COc1ccccc1Sc1nc(-c2ccccn2)ncc1OC | -9.3 | ? | 3.0 | ? | ?
COc1ccc(-c2nc(NC(=O)CSc3nnc(C)s3)ns2)cc1 | 33.0* | ? | 33.9* | 152.4% | 40.2%
NC(=O)c1c(NC(=O)c2cccs2)sc2c1CCCCCC2 | 55.3 | 8.7 | 30.3* | 14.0% | 57.6%
Cc1cc(C(=O)COC(=O)c2cccnc2Cl)c(C)n1CC1CCCO1 (configuration not stated) | -11.2 | 7.7 | -2.8 | i | 234.4%
N#CC1(NC(=O)CSc2nnc(Cc3ccccc3)o2)CCCCC1 | · | -13.8 | · | ? | -17.6%
COc1cc(C(=O)NCC2CCCO2)ccc1OCc1ccccc1Cl (configuration not stated) | 36.8 | 92.3 | 15.5* | -2.0% | ?
O=C(CNC(=O)c1ccc(Br)cc1)OC1CCOC1=O (configuration not stated) | · | -21.4 | · | · | ·
Fc1cccc(Cl)c1Cc1noc(/C=C/c2ccccc2)n1 | 148.5 | -5.2 | 20.7* | 61.6% | 39.4%
Cc1ccsc1C(=O)N1CCC1(C)C(=O)NS(=O)(=O)c1ccc(Br)cc1 (configuration not stated) | · | 12.2 | · | · | ·
COc1ccc(/C=C2\CCc3ccccc3C2=O)cc1O | 42.2* | 20.2 | 21.6* | 252.4% | 214.2%
O=[N+]([O-])c1ccc2c(c1)C(N1CCOCC1)/C(=C/COc1ccc3ccccc3c1Br)O2 (configuration not stated) | -5.7 | 14.9 | 11.6 | ? | 6.57µM*
O=C(Nc1cccc(-c2cnc3ccccc3n2)c1)c1ccccc1 | 47.0 | -17.0 | 31.2 | 39.2% | -63.3%
CCN(CC)c1ccc(NC(=O)CSc2nc(-c3cccs3)cc(C(F)(F)F)n2)cc1 | · | 7.0 | · | · | ·
Cc1cc(SCC(=O)c2ccccc2)nc(C)n1 | 117.1* | 75.2 | 31.7* | 112.3% | 103.2%
COc1cccc(-n2ccnc2SCC(=O)Nc2nc3ccc(C)cc3s2)c1 | · | 4.3 | · | · | ·
O=C(c1ccc(COc2ccccc2Cl)o1)N1CCOCC1 | 10.6 | 2.5 | -3.1 | -19.9% | 17.1%
COc1cc(C)c(NC(=O)COc2ccc3c(c2)OCO3)cc1C | 48.9* | 33.0 | 19.6* | 2.5% | 34.9%
CCCCN1C(=O)C(NC(=O)c2ccc(C(C)(C)C)cc2)(C(F)(F)F)C(C(=O)OC)=C1C (configuration not stated) | · | 1.4 | · | · | ·
O=C(Nc1ccc(-c2cn3ccsc3n2)cc1)C1CC1 | 42.5* | 47.2 | 61.2* | 9.28µM* | -3.0%
N#C/C(=N\Nc1cccc(C(F)(F)F)c1)C(=O)c1ccsc1 | 93.7* | -97.0* | 67.6* | -3.7% | 142.1%
N#C/C(=C\c1cn[nH]c1-c1ccccc1)C(=O)NC1CCCCCC1 | -1.0 | -37.4 | 1.3 | ? | ?
N=c1c2c3c(sc2ncn1Nc1ccccc1)CCC3 | -1.5 | -4.9 | 5.2 | 2.94µM* | 1.65µM*
CCc1nnc(NC(=O)c2cccc(NC(=O)C(C)C)c2)s1 | 66.6 | 69.7 | 45.0* | 42.5% | 67.7%
SMILES | Shiga toxin inh | HCMV antiviral | CHX counter | Pf growth 96h | Pf growth 48h
O=S(=O)(NCCN1CCOCC1)c1cc(Cl)c(Cl)cc1Cl | -14.1 | 0.0 | -0.4 | 13.1µM* | -1.3%
Cc1ccc(O)c(N=Cc2cccs2)c1 | 38.0* | -26.8 | 29.2* | 16.9% | ?
O=[N+]([O-])c1ccccc1Oc1ccccc1Cl | 19.7 | 10.1 | 14.9* | -20.3% | ?
COc1ccc(C(=O)NCC(=O)N2CCN(c3ncccn3)CC2)cc1OC | · | 19.2 | · | ? | ?
COc1ccc(-c2csc(Nc3ccccc3)n2)cc1 | 97.2* | -8.9 | 29.3* | 52.4% | 54.5%
CCOC(=O)c1[nH]c2ccc(F)cc2c1NC(=O)c1ccccc1C(=O)O | 96.3* | 29.0 | 43.2* | 71.6% | 50.6%
COc1ccc(NC(=O)c2cc(-c3ccco3)on2)c(OC)c1 | 25.1 | -3.4 | 11.8 | 84.1% | -16.8%
COc1cc2c(cc1NCc1ccccn1)oc1ccccc12 | 33.0* | 70.1 | 11.4 | · | 22.6%
Cc1ccccc1NCc1ccc([N+](=O)[O-])s1 | -1.1 | -15.3 | 14.0* | ? | 10.9%
CCc1ccccc1NS(=O)(=O)c1c(C(=O)N2CCCCCC2)c(C)n(C)c1C | -7.5 | -39.2 | -1.1 | 17.5% | ?
CC(C)CNS(=O)(=O)c1ccc(S(=O)(=O)NC2CCOC(C)(C)C2)cc1 (configuration not stated) | · | 18.6 | · | · | ·
Cn1cnc(S(=O)(=O)N2CCC(C(=O)N3CCN(c4ccccc4F)CC3)CC2)c1 | · | -15.9 | · | · | ·
Cc1nnc(SCC(=O)Nc2nsc(-c3ccccc3)n2)s1 | 29.6 | -23.9 | 15.5* | 7.38µM* | 26.2%
C/C(Cl)=C\Cn1c(N2CCCC2)nc2c1c(=O)[nH]c(=O)n2C | -4.5 | -88.5* | -5.1 | -19.7% | -23.0%
Cc1noc(C)c1C(=O)Nc1ccc(F)cc1 | -11.8 | -28.8 | 1.7 | 19.7% | 12.5%
Cc1cc2cc(C)c(NCCNC(=O)c3cccs3)nc2cc1C | -9.0 | -28.8 | -3.8 | ? | ?
COc1cc(C(CC(=O)N2CCN(c3ccccc3)CC2)c2c(OC)cc(OC)c3ccc(=O)oc23)cc(OC)c1OC (configuration not stated) | -2.4 | -1.5 | 0.9 | 4.65µM* | 5.86µM*
Cc1ccc(Cl)cc1Nc1nn2c(=O)c3ccc(C(=O)NC4CCCCC4)cc3nc2s1 | · | -0.6 | · | · | ·
Cc1ccc2c(Cl)cc(Cl)c(OCC(=O)Nc3cc(S(=O)(=O)N(C)C)ccc3C)c2n1 | 1.6 | -28.1 | -1.5 | 11.7µM* | ?
O=C(N/N=C(/c1ccccc1)c1ccncc1)c1ccc2c(c1)OCO2 | -5.4 | -15.8 | -3.5 | -43.1% | -1.0%
O=C(NCC1CCCN1S(=O)(=O)c1cccs1)C(=O)Nc1ccccc1Cl (configuration not stated) | · | -5.9 | · | -12.9% | ?
COc1ccc(C2CC2C(=O)c2ccccn2)cc1 (configuration not stated) | 45.9 | 3.7 | 41.1* | 136.9% | 127.2%
COc1ccc(NS(=O)(=O)c2csc(C(=O)N3CCCC3)c2)c(OC)c1 | 19.4 | ? | -4.0 | 23.0% | ?
CC1(C)OC[C@@H]2O[C@@]3(C(=O)O)OC(C)(C)O[C@@H]3[C@@H]2O1 | · | · | · | -13.5% | 3.9%
CCc1ccccc1NC(=O)c1sc2nc(C)cc(C)c2c1N | 50.0 | -3.5 | 12.2 | 30.1% | 0.0%
SMILES | Shiga toxin inh | HCMV antiviral | CHX counter | Pf growth 96h | Pf growth 48h
CC1Cc2ccccc2N1C(=O)c1cc2sccc2n1Cc1ccc(F)cc1 (configuration not stated) | 26.0 | -32.6 | 5.8 | ? | 11.7µM*
OCCN1CCN(CC/C=C2/c3ccccc3Sc3ccc(C(F)(F)F)cc32)CC1 | -26.9 | -29.7 | -13.0 | 8.28µM*! | 6.57µM*
O=[N+]([O-])c1cccc(-c2nnc(-c3ccc4c(c3)OCO4)o2)c1 | 111.0* | 9.6 | 64.5* | 156.9% | 216.2%
COc1ccc(C(=O)N2CC3(C)CC2CC(C)(C)C3)cc1 (configuration not stated) | -7.9 | 8.4 | -2.6 | -28.3% | ?
C/C(=N\NC(=O)c1c[nH]c2ccccc12)c1ccc2c(c1)OCO2 | 42.0* | 3.7 | 29.5* | 5.86µM* | ?
CCOC(=O)C1(Cc2ccc(OC)cc2)CCN(C(=O)CCc2cccnc2)CC1 | 25.5 | -29.5 | 12.0 | -18.1% | ?

Screening data (PubChem BioAssay)
